Measurements published in PubChem BioAssay.
For part of these data: Potency and affinity values are given separately. Activity calls are given as the source filed them. Unless noted, the rule behind the calls is not given here.

How the values were obtained:
[1] = antimalarial activity against Dd2 strain (AID 2302;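 active = growth inhibition above 50% at the single 2 µM test dose, taken to imply half-maximal potency below 2 µM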;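 note: 0% = DMSO untreated growth and 100% = chloroquine plus artemisinin killed control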); details: P. falciparum Dd2 in RBCs, LDH growth readout, 72 h; at 2 µM; hits give high values
[2] = HepG2 cytotoxicity, primary screen, cytotoxicity control for P. falciparum antimalarial project, cell-based, ATP luminescence (AID 2303;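 active = inhibition above 50%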;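 note: 0% = DMSO wells and 100% = digitonin-killed cells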); details: HepG2 viability, 24-48 h, at 10 µM, hits give high values
[3] = molecular target: L-lactate dehydrogenase (Plasmodium falciparum (isolate CDC / Honduras)) (UniProt Q27743); assay: PfLDH activity inhibition – cell lysate, 3D7 strain, counter-screen for P. falciparum growth inhibition project (AID 2304);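 note: 0% = vehicle and 100% = reference inhibitor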; details: P. falciparum 3D7 crude extract, LDH APAD/NBT absorbance; at 2 µM; hits give high values
Sequence of L-lactate dehydrogenase (Plasmodium falciparum (isolate CDC / Honduras)) (Q27743 whole entry, looked up): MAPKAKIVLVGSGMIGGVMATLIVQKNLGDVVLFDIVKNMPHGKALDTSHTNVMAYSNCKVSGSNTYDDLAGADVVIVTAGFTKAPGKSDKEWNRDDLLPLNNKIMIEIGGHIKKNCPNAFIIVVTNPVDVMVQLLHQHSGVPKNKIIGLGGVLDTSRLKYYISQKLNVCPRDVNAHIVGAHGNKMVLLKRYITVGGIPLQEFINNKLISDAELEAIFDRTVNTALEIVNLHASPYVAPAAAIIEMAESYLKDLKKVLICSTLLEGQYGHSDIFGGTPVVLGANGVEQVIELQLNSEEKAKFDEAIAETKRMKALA

[4] = inhibition of 3D7 malaria parasite growth – strain 3D7 (AID 2306);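 note: 0% = DMSO wells and 100% = chloroquine plus artemisinin control wells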; details: P. falciparum 3D7 erythrocytic growth, LDH absorbance, 72 h; at 2 µM; hits give high values
[5] = molecular target: Calcium-dependent protein kinase 1 (Plasmodium falciparum (isolate 3D7)) (UniProt P62344); assay: PfCDPK1 kinase inhibitors, biochemical, TCAMS library (AID 1159585; cut-off not given, nearly all actives have IC50 up to about 0.98 µM;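 note: inhibitors leave more ATP so luminescence rises with inhibition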); details: recombinant PfCDPK1, Kinase-Glo ATP depletion luminescence
Sequence of Calcium-dependent protein kinase 1 (Plasmodium falciparum (isolate 3D7)) (P62344 whole entry, looked up): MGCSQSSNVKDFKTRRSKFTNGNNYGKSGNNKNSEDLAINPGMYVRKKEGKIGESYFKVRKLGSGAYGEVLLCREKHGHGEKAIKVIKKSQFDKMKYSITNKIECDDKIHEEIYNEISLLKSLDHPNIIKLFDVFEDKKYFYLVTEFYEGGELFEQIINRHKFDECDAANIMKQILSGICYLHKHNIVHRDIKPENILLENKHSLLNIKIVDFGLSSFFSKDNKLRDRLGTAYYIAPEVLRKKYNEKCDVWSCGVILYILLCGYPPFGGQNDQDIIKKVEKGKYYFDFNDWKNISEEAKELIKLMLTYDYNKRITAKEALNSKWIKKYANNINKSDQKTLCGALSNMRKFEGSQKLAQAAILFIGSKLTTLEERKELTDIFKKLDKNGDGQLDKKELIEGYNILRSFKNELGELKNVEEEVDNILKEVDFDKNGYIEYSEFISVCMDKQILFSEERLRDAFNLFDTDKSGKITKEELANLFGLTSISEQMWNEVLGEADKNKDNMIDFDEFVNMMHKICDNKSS

[6] = molecular target: Plasmodium falciparum protein kinase 6 (PK6, PF3D7_1337100) (UniProt Q8IDW1); assay: PfPK6 kinase inhibitors, biochemical, TCAMS library (AID 1159586); details: recombinant PfPK6, Kinase-Glo ATP depletion luminescence
Sequence of Plasmodium falciparum protein kinase 6 (PK6, PF3D7_1337100) (Q8IDW1 1-305): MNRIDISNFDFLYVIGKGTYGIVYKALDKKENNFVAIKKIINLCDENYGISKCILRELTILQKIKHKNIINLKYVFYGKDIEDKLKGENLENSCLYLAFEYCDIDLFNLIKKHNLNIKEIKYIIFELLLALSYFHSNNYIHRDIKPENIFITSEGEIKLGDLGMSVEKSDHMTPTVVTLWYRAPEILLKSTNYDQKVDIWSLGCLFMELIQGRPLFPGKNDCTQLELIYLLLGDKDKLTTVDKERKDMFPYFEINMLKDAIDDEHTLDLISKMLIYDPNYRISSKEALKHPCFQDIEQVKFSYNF

[7] = molecular target: Protein kinase 7 (PK7), Plasmodium falciparum 3D7 (PF3D7_0213400) (UniProt Q7YTF7); assay: inhibition of Plasmodium PK7 catalytic activity – biochemical, TCAMS antimalarial set, Kinase-Glo luminescence (AID 1159587); details: recombinant PfPK7, Kinase-Glo ATP depletion luminescence
Sequence of Protein kinase 7 (PK7), Plasmodium falciparum 3D7 (PF3D7_0213400) (Q7YTF7 1-343): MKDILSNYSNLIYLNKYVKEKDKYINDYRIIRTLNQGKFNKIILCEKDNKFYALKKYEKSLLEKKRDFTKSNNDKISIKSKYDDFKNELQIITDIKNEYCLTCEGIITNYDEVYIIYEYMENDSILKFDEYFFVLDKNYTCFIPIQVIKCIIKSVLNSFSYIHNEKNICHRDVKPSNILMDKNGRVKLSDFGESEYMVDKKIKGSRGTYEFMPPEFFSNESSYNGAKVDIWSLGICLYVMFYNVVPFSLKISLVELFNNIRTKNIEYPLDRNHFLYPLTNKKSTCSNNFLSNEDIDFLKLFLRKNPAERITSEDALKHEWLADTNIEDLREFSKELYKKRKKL

[8] = molecular target: Calcium-dependent protein kinase 4 (Plasmodium falciparum (isolate 3D7)) (UniProt Q8IBS5); assay: PfCDPK4 kinase inhibitors, biochemical, TCAMS library (AID 1159588; cut-off not given, nearly all actives have IC50 up to about 0.91 µM); details: recombinant PfCDPK4, Kinase-Glo ATP depletion luminescence
Sequence of Calcium-dependent protein kinase 4 (Plasmodium falciparum (isolate 3D7)) (Q8IBS5 whole entry, looked up): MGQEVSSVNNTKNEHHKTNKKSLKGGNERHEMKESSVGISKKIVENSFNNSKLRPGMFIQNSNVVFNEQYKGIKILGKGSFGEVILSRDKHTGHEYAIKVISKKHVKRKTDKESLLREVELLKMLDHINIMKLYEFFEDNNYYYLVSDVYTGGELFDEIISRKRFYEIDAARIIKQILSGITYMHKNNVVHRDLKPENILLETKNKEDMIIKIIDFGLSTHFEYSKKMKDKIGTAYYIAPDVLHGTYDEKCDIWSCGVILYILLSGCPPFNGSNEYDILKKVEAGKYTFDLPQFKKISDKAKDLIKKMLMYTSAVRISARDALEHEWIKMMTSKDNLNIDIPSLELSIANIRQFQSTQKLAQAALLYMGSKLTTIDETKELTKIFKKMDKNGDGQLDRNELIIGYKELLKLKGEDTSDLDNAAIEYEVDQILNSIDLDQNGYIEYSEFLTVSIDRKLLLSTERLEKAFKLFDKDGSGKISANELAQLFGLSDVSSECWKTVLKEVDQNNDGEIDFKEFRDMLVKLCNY

O=C(Nc1ccc(OC2CCN(Cc3ccccc3)CC2)c(Cl)c1)c1ccc(F)cc1
active: growth inhibition [1] 92% | growth inhibition [4] 94%
inactive: inhibition [2] 30% | inhibition [3] 9% | outcome [5] | outcome [6] | outcome [7] | outcome [8]

CC1(C)CCCN(Cc2c(O)ccc3c(=O)c(-c4nc5ccccc5s4)c(N)oc23)C1
inactive: inhibition [2] 20% | inhibition [3] -1% | outcome [5] | outcome [6] | outcome [7] | outcome [8]
active: growth inhibition [1] 100% | growth inhibition [4] 101%

O=C(Nc1cccc(C(F)(F)F)c1)c1ccc(S(=O)(=O)NCC2CCN(CC3CCCCC3)CC2)cc1
inactive: growth inhibition [1] 49% | inhibition [2] 24% | inhibition [3] -4% | outcome [5] | outcome [6] | outcome [7] | outcome [8]
active: growth inhibition [4] 100%

CCN(CCCN1CCCCC1)c1cc(C)nc(Nc2ccc(C)cc2C(F)(F)F)n1
inactive: growth inhibition [1] 35% | inhibition [2] 23% | inhibition [3] -2% | outcome [5] | outcome [6] | outcome [7] | outcome [8]
active: growth inhibition [4] 101%

CC(C)(CNCc1cccc(Oc2cccc(C(F)(F)F)c2)c1)c1nc(-c2ccc(Cl)c(O)c2)c(-c2ccnc(N)n2)[nH]1
active: growth inhibition [1] 98% | growth inhibition [4] 99%
inactive: inhibition [2] 23% | inhibition [3] 2% | outcome [5] | outcome [6] | outcome [7] | outcome [8]

CN1CCN(c2ccnc3ccc(NC(=O)Nc4ccc5c(c4)CCC5=O)cc23)CC1
inactive: inhibition [2] 8% | inhibition [3] 0% | outcome [5] | outcome [6] | outcome [7] | outcome [8]
active: growth inhibition [1] 67% | growth inhibition [4] 100%

N#Cc1ccc(CN2CCC(NC(=O)c3ccc(-c4nnc(-c5cccc6ccccc56)o4)cc3)CC2)cc1
active: growth inhibition [4] 98%
inactive: growth inhibition [1] 14% | inhibition [2] 37% | inhibition [3] -2% | outcome [5] | outcome [6] | outcome [7] | outcome [8]

CNCCNCc1cccc(-c2ccc(-c3nc4ccccc4[nH]3)s2)c1
active: growth inhibition [4] 99%
inactive: growth inhibition [1] 9% | inhibition [2] 8% | inhibition [3] 0% | outcome [5] | outcome [6] | outcome [7] | outcome [8]

Cc1[nH]c2ccccc2c(=O)c1[N+](=O)[O-]
inactive: growth inhibition [1] -2% | inhibition [2] 5% | inhibition [3] -5% | outcome [5] | outcome [6] | outcome [7] | outcome [8]
active: growth inhibition [4] 88%

CC(C)Nc1nc(NCCc2cnc[nH]2)nc(NCc2cccc3ccccc23)n1
inactive: growth inhibition [1] 0% | inhibition [2] 4% | inhibition [3] 2% | outcome [5] | outcome [6] | outcome [7] | outcome [8]
active: growth inhibition [4] 90%

O=C(c1csc(-c2cccnc2)n1)N1CCc2cc3nccc(N4CCN5CCC[C@H]5C4)c3cc21
inactive: inhibition [2] -7% | inhibition [3] -3% | outcome [5] | outcome [6] | outcome [7] | outcome [8]
active: growth inhibition [1] 78% | growth inhibition [4] 97%

Cc1onc(-c2ccc(Cl)cc2)c1-c1ccnn1S(=O)(=O)c1ccc(Cl)cc1
active: growth inhibition [1] 99% | growth inhibition [4] 101%
inactive: inhibition [2] -3% | inhibition [3] 3% | outcome [5] | outcome [6] | outcome [7] | outcome [8]

Cc1cc(Nc2ccc3c(c2)CCC3)n2ncnc2n1
active: growth inhibition [4] 86%
inactive: growth inhibition [1] 48% | inhibition [2] 4% | inhibition [3] -2% | outcome [5] | outcome [6] | outcome [7] | outcome [8]

Cc1nc(N2CCC(C)CC2)c2c3c(sc2n1)CCCC3
active: growth inhibition [4] 93%
inactive: growth inhibition [1] 39% | inhibition [2] 13% | inhibition [3] 1% | outcome [5] | outcome [6] | outcome [7] | outcome [8]

Cn1cncc1C(=O)Nc1ccc(-c2cccc(-c3nc4ccc(F)cc4[nH]3)c2)cc1
inactive: growth inhibition [1] 23% | inhibition [2] 5% | inhibition [3] 2% | outcome [5] | outcome [6] | outcome [7] | outcome [8]
active: growth inhibition [4] 102%

N#CCCN1CCN(Cc2cccc(-c3ccc(-c4nc5ccccc5[nH]4)s3)c2)CC1
active: growth inhibition [4] 96%
inactive: growth inhibition [1] 8% | inhibition [2] 48% | inhibition [3] -4% | outcome [5] | outcome [6] | outcome [7] | outcome [8]

CC(=O)Nc1ccc(C#Cc2ccc(-c3c(C)[nH]c(C)c(Cl)c3=O)cc2)cc1
inactive: inhibition [2] -3% | inhibition [3] -7% | outcome [5] | outcome [6] | outcome [7] | outcome [8]
active: growth inhibition [1] 78% | growth inhibition [4] 90%

Cc1ccc(OC2CCN(CCCCC3(C)C(=O)Nc4ccccc43)CC2)cc1 (stereo not drawn)
inactive: growth inhibition [1] 2% | inhibition [3] -3% | outcome [5] | outcome [6] | outcome [7] | outcome [8]
active: inhibition [2] 63% | growth inhibition [4] 100%

O=C(NCCc1ccccc1)N(Cc1cccc(-c2ccc(CNCc3ccc4c(c3)OCO4)cc2)c1)C1CCN(Cc2ccccc2)CC1
inactive: inhibition [2] 11% | inhibition [3] -2% | outcome [5] | outcome [6] | outcome [7] | outcome [8]
active: growth inhibition [1] 70% | growth inhibition [4] 94%

COc1ccc(C[C@@H](N)C(=O)N[C@H]2[C@@H](O)[C@H](n3cnc4c(N(C)C)ncnc43)O[C@@H]2CO)cc1
active: growth inhibition [1] 100% | inhibition [2] 99% | growth inhibition [4] 101%
inactive: inhibition [3] 0% | outcome [5] | outcome [6] | outcome [7] | outcome [8]

CN(C)c1ccc(C=C2SC(=Nc3ccccc3)N(c3ccccc3)C2=O)cc1[N+](=O)[O-]
inactive: inhibition [2] 9% | inhibition [3] 7% | outcome [5] | outcome [6] | outcome [7] | outcome [8]
active: growth inhibition [1] 82% | growth inhibition [4] 96%
